Hits are enriched below; roughly 6% of the tested compounds scored in any of these assays.
D3 antag: blocks the human D3 dopamine receptor | max response, negative = inhibition, % | P35462 | 360,000 tested, 2.5% active | D3R cells, DiscoveRx beta-arrestin luminescence, antagonist mode; active compounds read low; in the data active = max response below about -50%; also: % is scaled to controls: 0 for no effect and ±100 for the full control effect
Target sequence (P35462 whole entry, looked up): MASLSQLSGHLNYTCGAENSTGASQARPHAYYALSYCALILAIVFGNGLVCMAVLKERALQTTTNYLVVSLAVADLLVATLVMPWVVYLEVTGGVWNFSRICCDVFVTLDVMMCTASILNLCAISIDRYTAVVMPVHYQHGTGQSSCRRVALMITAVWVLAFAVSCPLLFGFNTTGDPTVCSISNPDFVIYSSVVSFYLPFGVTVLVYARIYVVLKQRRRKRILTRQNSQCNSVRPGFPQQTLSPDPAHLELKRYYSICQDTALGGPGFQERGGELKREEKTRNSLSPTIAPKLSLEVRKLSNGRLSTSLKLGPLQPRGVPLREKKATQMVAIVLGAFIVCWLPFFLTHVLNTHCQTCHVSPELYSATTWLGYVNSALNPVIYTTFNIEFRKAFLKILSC
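Cells plated overnight at 1500 cells/well, then exposed to library compounds with dopamine controls for 90 minutes at 37 degrees C. DiscoveRx reagent added for 30–60 minutes at room temperature; luminescence read, quantitative HTS format.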
DRD3 agonist: agonists of human D3 dopamine receptor; P35462; D3R DiscoveRx beta-arrestin cells, luminescence, 90 min; max activation, %; 410,000 tested, 0.58% active; AID 652048; in the data active = max activation above about 30%; also: 0% is about no effect
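Cells at 1500/well, incubated overnight, then treated with pinned compounds (dopamine as control) for 90 min at 37 degrees C. DiscoveRx reagent added for 30 - 60 minutes at room temperature; luminescence read.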
D1 antagonist: human D1 dopamine receptor antagonism; HEK293 TREx D1 cells, calcium flux, dopamine EC80; active compounds read low; 360,000 tested, 3.2% active; activity change, negative = inhibition, % at 10 µM; P21728; AID 504652; in the data active = activity change below about -30%; also: % is scaled to controls: 0 for no effect and ±100 for the full control effect
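Compound effects on dopamine-evoked calcium signalling were measured in tetracycline-induced HEK293 Trex D1 cells. Dopamine at EC80 followed a 180 s compound pre-read, and fluorescence was tracked kinetically for 180 s more.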
D1 ag: agonists of human D1 dopamine receptor. P21728. HEK293 T-REx D1 cells, calcium flux, agonist mode. activation, % at 2 µM. 360,000 tested, 1% active; in the data active = activation above about 30%; also: 0% is about no effect
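Agonism was scored from calcium flux recorded over 180 s (1 read/s) after pintool compound addition, following a 10-cycle baseline. Cells were inducible force-coupled HEK293 TREx D1, plated overnight at 30 C and loaded with no-wash calcium dye.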
D1 PAM: human D1 dopamine receptor positive modulation. potentiation, % at 10 µM. HEK293 TREx D1 cells, calcium flux, dopamine EC20 potentiation. 360,000 tested, 0.036% active. AID 504651. P21728; in the data active = potentiation above about 30%; also: 0% is about no effect
Numbers without * were called inactive; . = not tested or not shown.

SMILES	D3 antag	DRD3 agonist	D1 antagonist	D1 ag	D1 PAM
O=C1C2CCCN2C(=O)N1CCCCN1CCN(c2ccccc2)CC1 (stereo not drawn)	-24	30	-24	5	-8
COc1cc(S(=O)(=O)n2ccnc2C(C)C)ccc1Br	.	0	1	0	-2
O=C(Cc1cccc2ccccc12)N/N=C/c1ccc2cccc(O)c2n1	-56*	-26	8	1	-4
O=C(N/N=C/c1c(O)n(-c2ccccc2Cl)c(=O)c2ccccc12)c1cccnc1	20	-3	1	28	0
CN(C)/C=C1\SC(=S)N(c2ccc(Br)cc2)C1=O	6	0	-15	41*	-2
Cn1cnnc1SCC(=O)c1ccc2c(c1)NC(=O)CO2	3	2	8	2	-9
CCc1cccc(C)c1NC(=O)c1cc(S(=O)(=O)N(C)Cc2ccccc2)ccc1F	.	-21	-8	4	-1
Cc1ccc(-n2c(=O)c3oc4ccccc4c3n(CC(=O)Nc3ccc(F)c(Cl)c3)c2=O)cc1C	.	6	2	2	-3
O=C(COc1cccc(C(F)(F)F)c1)N1CCN(c2ccccc2O)CC1	13	-1	-34*	12	-6
CS(=O)(=O)N(CCCC(=O)N1CCCCCC1)c1cccc(Cl)c1	2	-2	-38*	7	0
Cc1cc(C)c(NC(=O)c2sc3nc(C)cc(C)c3c2NC(=O)c2ccccc2)c(C)c1	.	-17	5	-1	0
Cc1cc(OCCCCNC(C)C)cc(C(C)C)c1	-69*	-13	-3	7	2
CC(C)(C)NC(=O)NC(=O)CSc1ccc(S(=O)(=O)N2CCCCC2)cn1	-4	2	-39*	8	5
CCCS(=O)(=O)NCCc1sc2nc(-c3ccc(Cl)cc3)nn2c1C	.	4	.	15	-4
O=c1c2ccccc2c(/C=N/n2cnnc2)c(O)n1-c1ccccc1F	-5	-1	15	1	-9
CCCCN(C)C(=O)c1ccc2c(c1)N(CC)C(=O)c1ccccc1S2=O (stereo not drawn)	0	6	-1	1	-4
Cc1cc(Cl)cc(Br)c1OCCNCC(C)O (stereo not drawn)	-71*	-13	-16	9	-1
Cc1ccc(NC(=O)/C=C\C(=O)NCC(=O)O)cc1C	3	3	-37*	3	-4
CN1CCN(c2ccc(-c3cc(O)c4ncccc4c3)cc2)CC1	.	.	1	6	-2
O=C(Nc1cccc(C(=O)N2CCN(Cc3ccccc3)CC2)c1)c1ccccc1	5	0	-39*	3	-7
CCCOC(=O)/C(=C\c1ccc([N+](=O)[O-])o1)NC(=O)c1ccccc1	-14	-3	-2	2	-4
Cc1c(C(=O)NC2CC2)oc2ccccc12	-2	-1	12	2	-1
COc1ccc(-c2onc(C)c2C)cc1S(=O)(=O)Nc1cccc(C#N)c1	.	-4	-19	7	-5
Cc1nc(SCCCSc2n[nH]c(C)n2)n[nH]1	-69*	-9	10	-1	-4
COc1ccc(-c2nc(NC(=O)Cn3cnnn3)sc2C)cc1	4	19	-9	1	-7
SMILES	D3 antag	DRD3 agonist	D1 antagonist	D1 ag	D1 PAM
COc1ccc(-c2nc3n(n2)C(c2ccncc2)C(C(N)=O)=C(C)N3)cc1 (stereo not drawn)	-59*	-3	28	6	-7
Cc1oc2ccc(O)c(CN3CCCC(C)C3)c2c1C(=O)Nc1ccccc1 (stereo not drawn)	.	7	5	-1	6
CCCNC(=O)Cn1c(=O)/c(=C\c2ccc(-c3ccc([N+](=O)[O-])cc3)o2)s/c1=C\C(=O)C(C)(C)C	45	3	-83*	283*	-7
CCOC(=O)C1(CCOc2ccccc2)CCN(Cc2ccc(OC)c(O)c2)CC1	-14	-17	-71*	27	0
O=C(Cn1ncc(Cl)c(Cl)c1=O)c1ccc2c(c1)OCCO2	-54*	-13	.	.	.
CC(=O)N(C1=C(N)C(=O)c2ccccc2C1=O)C(C)C	2	1	32	7	-3
Cc1cc(C)cc(NC(=O)C2CCN(S(=O)(=O)c3c(C)noc3/C=C/c3ccco3)CC2)c1	.	-22	5	4	2

Screening results deposited in PubChem by National Center for Advancing Translational Sciences (NCATS).
